An excerpt weighted towards active compounds, which were near 12% of everything screened.
G9a block: qHTS Assay for Inhibitors of Histone Lysine Methyltransferase G9a; 8.8% of 350,000 active; AID 504332, 2011; Potency, µM (series often up to 102 µM), for the others: at the highest dose activity, negative = inhibition, most hits filed as inhibitors; G9a H3K9 monomethylation, AlphaScreen, 2 h; note: % is set by controls: 0 for no effect and ±100 for the full control effect; nearly all actives have a fitted effect of over 75% in size
Target sequence (Q96KQ7 913-1193 limits assumed): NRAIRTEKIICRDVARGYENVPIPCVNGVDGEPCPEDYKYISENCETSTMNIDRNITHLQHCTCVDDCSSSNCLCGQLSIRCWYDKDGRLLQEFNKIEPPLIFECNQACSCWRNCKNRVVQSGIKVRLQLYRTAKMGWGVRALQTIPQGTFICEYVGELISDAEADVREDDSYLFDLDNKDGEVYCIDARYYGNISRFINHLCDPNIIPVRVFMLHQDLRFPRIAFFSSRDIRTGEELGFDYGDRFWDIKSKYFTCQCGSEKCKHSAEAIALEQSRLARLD
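Compounds were preincubated with 20 nM G9a for 15 min, after which biotinylated H3K9 peptide (500 nM) and SAM (20 uM) started a 2 h room-temperature reaction. Monomethylated product was quantified by antibody-based AlphaScreen chemiluminescence.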
HP1b chromo inh: HTS for Inhibitors of HP1-beta Chromodomain Interactions with Methylated Histone Tails; AlphaScreen HP1-beta / biotin-H3K9me3 peptide binding; AID 540317, 2011; 0.56% of 390,000 active; Potency, µM (titrated, usually from 114 µM), without a hit: top-dose activity change, negative = inhibition, hits mostly inhibitors; Chromobox protein homolog 1 (Homo sapiens), P83916; note: nearly all actives have a fitted effect of over 70% in size
Target sequence (P83916 whole entry, looked up): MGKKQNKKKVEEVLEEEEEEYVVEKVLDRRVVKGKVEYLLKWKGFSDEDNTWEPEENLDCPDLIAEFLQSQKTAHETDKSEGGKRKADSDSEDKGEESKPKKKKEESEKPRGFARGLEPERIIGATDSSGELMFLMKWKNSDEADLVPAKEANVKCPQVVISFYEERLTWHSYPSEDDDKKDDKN
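Compound inhibition of the preformed complex between 50 nM HP1-beta and 50 nM biotinylated H3K9me3 peptide was read by AlphaScreen. Buffer was PBS pH 7.4 with 0.01% Tween-20. Incubations ran 30 min at room temperature, with 10 ug/mL donor/acceptor beads.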
JMJD2A Tudor inh: qHTS Assay for Inhibitors of JMJD2A-Tudor Domain | AlphaScreen JMJD2A-Tudor / H3K4me3 peptide binding | Potency, µM (highest dose often 114 µM), for inactives: top-dose activity change, negative = inhibition, hits mostly inhibitors | 4.4% of 390,000 active | AID 504339, 2011; note: % is set by controls: 0 for no effect and ±100 for the full control effect; nearly all actives have a fitted effect of over 50% in size
L3MBTL1 inh: qHTS Assay for the Inhibitors of L3MBTL1; Lethal(3)malignant brain tumor-like protein 1 (Homo sapiens), Q9Y468; AlphaScreen L3MBTL1–H3K9me1 peptide binding; Potency, µM (top dose mostly 57.1 µM), without a hit: top-dose activity, negative = inhibition, hits mostly inhibitors; 0.66% of 230,000 active; note: % is set by controls: 0 for no effect and ±100 for the full control effect; nearly all actives have a fitted effect of over 60% in size
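L3MBTL1 (50 nM) pre-complexed 30 min with biotinylated H3(1-15)K9me1 peptide (75 nM), then compounds added for 30 min at room temperature; AlphaScreen streptavidin donor/nickel chelate acceptor beads (10 ug/mL final) read after 30 min dark incubation.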
BAZ2B block: qHTS Assay for Inhibitors of BAZ2B | Bromodomain adjacent to zinc finger domain protein 2B (Homo sapiens), Q9UIF8 | AlphaScreen BAZ2B-H3K14Ac peptide displacement | Potency, µM (top dose mostly 114 µM), for the others: top-dose activity change, negative = inhibition, actives largely listed as inhibitors | 4.4% of 360,000 active | AID 504333, 2011; note: % is set by controls: 0 for no effect and ±100 for the full control effect; nearly all actives have a fitted effect of over 60% in size
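AlphaScreen displacement of biotin-H3(5-23)K14Ac peptide (50 nM final) from BAZ2B (50 nM final) in PBS pH 7.4, 0.01% Tween-20; complex preformed 30 min RT, then compounds (top 110 uM) 30 min RT, beads 20 min dark.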
Sfp PPTase inh: qHTS Assay for Inhibitors of Bacillus subtilis Sfp phosphopantetheinyl transferase (PPTase); 4'-phosphopantetheinyl transferase ffp (Bacillus subtilis), Q9F4F7; 3.5% of 310,000 active; Potency, µM, inactives show largest response in the series, negative = inhibition, usual class: inhibitors; Biochemical Sfp PPTase activity, qHTS;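 note: the enzyme is Sfp with the accession as filed and its product quenches rhodamine fluorescence; 0% = enzyme reaction without inhibitor and -100% = no enzyme wells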
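Step 1, compound plus 15 nM Sfp-PPTase, 15 min, room temperature. Step 2, add rhodamine-CoA (5 uM) and BHQ-2-YbbR (12.5 uM). Step 3, read 525/598 nm fluorescence at 0 and 30 min.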
* hit, by the source's call; ? = inconclusive; . = no result shown; ! = not confirmed by another sample; [ ] = another dose, or the depositor's remark. Calls come from the whole dose curve; as a rule, active = well fitted curve in the direction sought with a large enough effect; inconclusive = small, poorly fitted or top-dose-only effect, or another doubt; inactive = no such curve, though single readings can be large; an effect the other way counts as inactive or inconclusive. Potency is the fitted concentration of half-maximal effect.

SMILES	G9a block	HP1b chromo inh	JMJD2A Tudor inh	L3MBTL1 inh	BAZ2B block	Sfp PPTase inh
Cc1ccc2nc(Cl)c3cc(C(=O)NCCCN4CCCC4)sc3c2c1	50.1µM*	16.9%	-31.9%	.	-3.4%	4.4%
COc1ccc2c(c1)nc(SCC(=O)c1cccs1)n2C	44.7µM*	1.5%	79.4µM*	5.5%	-18.2%[57.1 µM]	89.1µM*
Fc1ccc(OCCCCCn2ccnc2)cc1	13.2%	18.2%	-17.8%	-3.7%	-26.3%	-11.4%
O=C(Cn1c(=O)n(Cc2nc(-c3ccccc3)no2)c(=O)c2ccccc21)Nc1cccc(C(F)(F)F)c1	?	35.8%	0.7%	.	-11.8%	.
Cc1ccccc1C(=O)NC(CC(C)C)C(=O)OCc1cc(=O)n2cc(Br)ccc2n1 (stereo not drawn)	24.1%[59 µM]	16.3%	-10.4%	5.8%	-3.4%	-11.6%
CCOC(=O)c1sc(NC(=O)Cc2ccccc2OC)nc1C	39.8µM*	-4.2%	-10.9%	-2.5%	-30.0%	-10.9%
Cc1cc(C(=O)NNC(=O)COc2ccccc2Cl)n[nH]1	79.4µM*	29.2%	11.9%	.	4.4%	-5.3%
Fc1ccc(C2=CC(c3ccc(F)cc3)n3c(nc4ccccc43)N2)cc1 (stereo not drawn)	17.8µM*	117.7%	13.5%	.	3.2%	.
O[C@H](CN1CCN(c2cccc(Cl)c2)CC1)C(c1ccccc1)c1ccccc1	.	.	.	.	.	3.4%
COc1cc(/C=N/NC(=S)NCCc2ccccc2)cc(OC)c1OC	-7.0%	10.7%	?	.	-31.7%	0.8%
COc1ccc(-c2csc(N(CCCN(C)C)C(=O)c3ccccc3C)n2)cc1	-36.5%[59 µM]	?	?	35.5µM*	?	-29.2%
COC(=O)[C@@]1(Cc2ccccc2)[C@H]2c3cc(C(=O)N4CCCC4)n(CC4CC4)c3C[C@H]2CN1C(=O)c1ccccc1	.	.	.	.	.	1.1%
Cc1ccc(Nc2nc(=O)c3cccnc3s2)c(Br)c1	14.1µM*	7.2%	-21.4%	-0.2%	-27.3%	-12.0%
CCOc1ccc(/C=C/c2nc(C#N)c(NCCc3ccccc3)o2)cc1	1.9%[59 µM]	7.9%	-16.4%	.	-19.8%	.
COc1ccc(/C=C/C(=O)NCc2cccnc2)cc1	-3.8%	37.9%	3.3%	0.0%	3.2%	-3.6%
Cc1ccc(-c2nc(C)c(CCNC(=O)C(=O)Nc3cc(C)ccc3C)s2)cc1	5.3%[59 µM]	13.1%[57 µM]	-16.8%	.	2.1%	.
O=C(Cn1c(=O)n2nc(-c3cccc(F)c3)nc2c2ccccc21)N1CCN(c2ccc(F)cc2)CC1	-9.3%[59 µM]	40.3%	-7.8%	.	3.9%	.
CCN(CC)c1ccc(/C=N/N2CCN(c3ccccn3)CC2)cc1	56.2µM*	-2.6%	-13.9%	-3.4%	-6.3%	18.0%
COc1ccc2c(c1)OC(=O)CC2c1ccc2c(c1)OCO2 (stereo not drawn)	-1.2%	.	.	.	.	-4.5%
Cc1ccc(NC(=O)CCC(=O)OCc2ccc(Br)cc2)cc1	13.7%[59 µM]	17.2%	79.4µM*	11.3%	-0.7%	4.5%
N#Cc1nc(Nc2cc(F)cc(F)c2)c2ncn(CCCN3CCCC3)c2n1	.	.	-20.6%	.	.	.
CC1Sc2ccc(C(=O)NCc3ccccn3)cc2NC1=O (stereo not drawn)	?	?	?	2.8%	-16.5%	.
C#CCOCCOCCOCCNc1nc(N2CCOCC2)nc(N2CCN(C(=O)[C@H](CCCCN)n3cc(CCC(=O)O)nn3)CC2)n1	.	22.6%	-10.5%	.	.	.
CC1CCCN(C(=O)c2sc3cc([N+](=O)[O-])ccc3c2Cl)C1 (stereo not drawn)	39.8%[0.501 µM]	?	?	-10.7%	50.1µM*	-20.0%
CC1=C(C(=O)O)N2C(=O)C(NC(=O)c3ccn(C)n3)C2SC1 (stereo not drawn)	?	41.0%	-32.5%	3.9%	?	22.4µM*
SMILES	G9a block	HP1b chromo inh	JMJD2A Tudor inh	L3MBTL1 inh	BAZ2B block	Sfp PPTase inh
O=C1NN(c2ccccc2)C(=O)/C1=C\c1ccccc1	39.8µM*	33.4%	-14.6%	-11.4%	-20.7%	-25.1%
CSc1nc2c(c(=O)[nH]c(=O)n2C)n1Cc1ccc(Cl)cc1	25.0%[0.501 µM]	?	-21.8%	-4.0%[2.29 µM]	-11.4%	20µM*
O=C(/C=C\c1ccccc1)c1ccccc1O	.	.	.	.	.	14.4%
COc1ccccc1Nc1nc2c(s1)CCC2	25.1µM*	-4.6%	-21.9%	-6.9%	-36.2%	39.8µM*
CCOC(=O)c1c(NC(=O)c2ccccc2C)sc2c1CC(C)(C)OC2	?	45.5%	59.7%	.	52.7%	31.6µM*
CC(C)(C)S(=O)(=O)/C(C#N)=N/Nc1ccc(C#N)cc1	-34.4%	21.7%	-23.1%	.	70.8µM*	-7.3%
O=C(Nc1ccc(N2CCCC2)c(Cl)c1)c1ccc([N+](=O)[O-])cc1	-8.8%[59 µM]	-3.0%	-27.5%	-6.5%	3.2%	-2.2%
O=C1C(=Cc2ccco2)C(=O)c2ccccc21	12.6µM*	-15.6%	?	?	?	-25.1%
CCOC(=O)c1ccc(NS(=O)(=O)c2cc3c(cc2C)n(C)c(=O)c(=O)n3C)cc1	-4.2%[59 µM]	31.6%	-5.9%	.	0.2%	.
c1ccc(-c2ccccc2OCCCN2CCCCCC2)cc1	3.55µM*	?	20µM*	-5.8%	56.2µM*	-18.3%
Cc1ccc(CNc2oc(-c3ccc(COc4ccc(C)cc4)o3)nc2C#N)cc1	?	-9.1%	-33.8%	.	?	.
S=c1[nH]nc(-c2cc(-c3ccccc3)n[nH]2)n1/N=C/c1ccc(Cl)cc1	?	24.9%	-31.0%	-7.4%	-20.5%	-4.7%
COC(=O)c1ccc(NS(=O)(=O)c2ccc3c(c2)n(C)c(=O)n3C)cc1	1.2%	7.4%	-23.8%	0.4%	?	10.7%
Cc1cccc(NC(=O)CSc2nc3ccccc3c3nc(CCn4cncc4C)nn23)c1	?	27.8%	?	.	-33.8%	.
COc1cccc(C2/C(=C(/O)c3ccc4c(c3)CC(C)O4)C(=O)C(=O)N2CCCn2ccnc2)c1 (stereo not drawn)	50.1µM*	1.4%	-16.6%	.	-27.2%[57.1 µM]	8.3%
Cc1ccc(C(=O)Nc2onc3c2CCCC3)cc1	-7.5%[59 µM]	31.0%	-10.8%	.	0.0%	.
CN(C)CCOC(c1ccc(Cl)cc1)c1ccccn1 (stereo not drawn)	44.7µM*!	71.2%	-5.8%	5.7%	-2.4%	17.6%
CCOC(=O)c1ccc(N=Cc2nc(-c3ccccc3)oc2OC(C)=O)cc1	7.94µM*	39.4%	-6.8%	.	-25.5%	-8.5%

Assay outcomes as filed in PubChem BioAssay.
